A number with no mark means an inactive call. No rule for the calls is given here.

This experiment deals with Pantothenate synthetase (Mycobacterium tuberculosis (strain ATCC 25618 / H37Rv)) (UniProt P9WIL5). The experiment can be described thus: Recombinant Mtb pantothenate synthetase (PanC) inhibitors, coupled enzyme, confirmatory (AID 375).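 Also: 0% = full reaction with vehicle and 100% = no enzyme background.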 The conditions noted are these: coupled enzyme assay; at 10 µM, hits give high values.
Pantothenate synthetase (Mycobacterium tuberculosis (strain ATCC 25618 / H37Rv)), sequence (P9WIL5 whole entry, looked up): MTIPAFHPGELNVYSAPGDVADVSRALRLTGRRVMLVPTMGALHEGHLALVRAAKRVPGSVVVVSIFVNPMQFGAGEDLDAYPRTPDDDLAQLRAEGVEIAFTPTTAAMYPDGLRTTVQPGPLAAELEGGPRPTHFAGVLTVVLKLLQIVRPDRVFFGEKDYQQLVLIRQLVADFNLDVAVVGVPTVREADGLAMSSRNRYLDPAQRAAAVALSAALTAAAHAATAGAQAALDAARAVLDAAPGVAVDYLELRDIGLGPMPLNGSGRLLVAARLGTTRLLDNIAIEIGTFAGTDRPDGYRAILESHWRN
As a reminder, the inhibition is how much of the control response was suppressed. As to `CCc1cc(C(=O)OC)c(NC(=O)CCC(=O)O)s1`, the inhibition was 2%.

`CCOC(=O)N1CCN(C(=O)C(NS(=O)(=O)c2cccc3nsnc23)c2ccccc2)CC1` (stereo unspecified): the inhibition is 0%. The value for `CN1CCN(C(=O)c2ccc3c(=O)n(CCc4ccccc4)c(=S)[nH]c3c2)CC1` was 0%; that for `CCOCCn1cnc2sc(C(=O)Nc3nc(C)c(C(=O)OCC)s3)c(C)c2c1=O` was 13%; that for `O=C1c2oc3ccccc3c(=O)c2C(c2cccnc2)N1Cc1ccco1` (stereo unspecified) was 0%. In the case of `COc1ccc(-c2nc(CCNC(=O)c3ccco3)cs2)cc1OC` it was 5%; in that of `CN(C)C(=O)N1CCN(C(=O)c2ccco2)CC1`, 0%; in that of `c1ccc(-c2nc3cnccn3c2Nc2ccc3c(c2)OCCO3)cc1`, 0%.

Take `CCOc1ccc(NC(=O)c2ccc3c(c2)N(Cc2ccc(F)cc2)C(=O)CS3=O)cc1` (stereo unspecified): the inhibition was 10%. In the case of `O=C(CN1CCCN(S(=O)(=O)c2ccc(Br)cc2)CC1)Nc1ccc2c(c1)OCO2` it was 4%; in that of `CCSc1ccccc1C(=O)Nc1cccc(OC)c1`, 0%; in that of `CCOC(=O)C(NC(=O)c1ccc(OC)cc1)(N1CCOCC1)C(F)(F)F` (stereo unspecified), 2%.

Consider `CCCC(=O)Nc1ncnc2c1ncn2[C@@H]1O[C@@H]2COP(=O)(O)O[C@H]2[C@H]1OC(=O)CCC`, for which the inhibition is 0%.

As for `Oc1ccc2cccnc2c1`, the inhibition is 7%. In the case of `Cc1occc1C(=O)Nc1nnc(C2CCCCC2)s1` it was 0%. For `Cc1cccnc1-n1c(CCN2C(=O)c3ccccc3C2=O)nc2ccccc2c1=O`, the inhibition was 9%.

Source of the values: PubChem BioAssay.
